# From paper PMC4336329 (PLoS ONE, 2015)
# The whole screen tested about 310,000 compounds, of which about 14,000 (4.5%) showed an effect of 50% or more. Effects have a minus sign here. The list comes from a sample in which strong results are over-represented; it also holds similar structures and randomly drawn compounds.
# Biological target: human ether-à-go-go-related gene (hERG) potassium channel (human, UniProt Q12809)
# Experiment: primary screen, population patch clamp on CHO cells stably expressing hERG; higher = less effect of the substance
# 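Also: peak tail current of the secondary pulse compared with the same well before compound.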
# Sequence of human ether-à-go-go-related gene (hERG) potassium channel (Q12809 whole entry, looked up): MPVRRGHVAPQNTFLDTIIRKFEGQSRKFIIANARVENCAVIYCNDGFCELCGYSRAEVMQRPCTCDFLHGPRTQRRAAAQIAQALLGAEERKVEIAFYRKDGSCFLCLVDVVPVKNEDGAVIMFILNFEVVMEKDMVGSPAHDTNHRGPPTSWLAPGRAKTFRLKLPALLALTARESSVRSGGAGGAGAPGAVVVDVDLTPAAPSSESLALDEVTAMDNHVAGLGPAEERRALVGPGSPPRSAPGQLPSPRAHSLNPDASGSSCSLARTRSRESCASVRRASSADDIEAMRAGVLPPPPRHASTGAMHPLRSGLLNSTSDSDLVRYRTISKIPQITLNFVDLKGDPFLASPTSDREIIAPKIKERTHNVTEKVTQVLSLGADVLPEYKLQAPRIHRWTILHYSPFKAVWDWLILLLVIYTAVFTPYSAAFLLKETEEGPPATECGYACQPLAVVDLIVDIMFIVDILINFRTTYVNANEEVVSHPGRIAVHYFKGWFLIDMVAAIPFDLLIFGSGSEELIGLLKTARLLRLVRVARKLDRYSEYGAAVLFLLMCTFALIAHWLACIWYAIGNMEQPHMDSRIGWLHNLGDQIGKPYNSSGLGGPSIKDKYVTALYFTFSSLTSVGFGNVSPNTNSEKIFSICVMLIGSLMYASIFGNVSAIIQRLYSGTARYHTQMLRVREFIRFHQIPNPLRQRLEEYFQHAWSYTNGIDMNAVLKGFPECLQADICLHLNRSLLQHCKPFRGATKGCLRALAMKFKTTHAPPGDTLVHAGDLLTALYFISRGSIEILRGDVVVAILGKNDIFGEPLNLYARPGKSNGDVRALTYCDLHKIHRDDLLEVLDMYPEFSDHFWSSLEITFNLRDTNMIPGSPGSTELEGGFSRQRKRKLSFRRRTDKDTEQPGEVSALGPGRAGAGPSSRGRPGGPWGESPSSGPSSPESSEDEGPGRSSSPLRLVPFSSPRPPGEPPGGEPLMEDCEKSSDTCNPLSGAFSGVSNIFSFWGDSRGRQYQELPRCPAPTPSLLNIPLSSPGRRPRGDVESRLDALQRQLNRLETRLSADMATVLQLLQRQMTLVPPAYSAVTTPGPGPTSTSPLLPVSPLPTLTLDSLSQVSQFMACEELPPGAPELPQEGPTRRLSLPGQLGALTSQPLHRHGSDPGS
row,SMILES,"hERG current change (%, negative = inhibition) at 10uM [%]"
1,CCCN(CC1CC1)C(=S)NC(=O)c1ccccc1Br,-4.58
2,Cc1cccc(C(=O)N2CCCC(N3CCN(c4cccc(Cl)c4)CC3)C2)n1 (centres unmarked),-17.5
3,CCCC(=O)Nc1nc2c(c(=O)[nH]1)CCCC2,10.2
4,CN(CCOc1ccccc1)C(=O)c1cc(S(=O)(=O)N2CCOCC2)ccc1Cl,-48.4
5,Cc1ccccc1NC(=S)N(CCCN1CCC(C)CC1)Cc1ccco1,-47.9
6,CCOC(=O)c1ccc(NC(=O)CC2C(=O)N(c3ccc(F)cc3)C(=O)N2CCC(C)C)cc1 (centres unmarked),-8.43
7,Cc1ccc(NC(=O)CSc2nnc(CNC(=O)c3cccs3)o2)c(C)c1,6.79
8,COC(=O)Cc1ccc(NC(=S)NCc2ccc(F)cc2)cc1,-74.4
9,CC(C)(C)OC(=O)N1CCCN(C(=O)Nc2cccc(Cl)c2)CC1,-4.88
10,O=C(CSc1ncn[nH]1)N1CCN(c2nnc(-c3ccccc3)c3ccccc23)CC1,-0.967
11,CCN1CCCC1CN(Cc1cc2c(C)cc(C)cc2[nH]c1=O)C(=O)NC1CCCCC1 (centres unmarked),-76
12,Cc1ccc(C(=O)N(C)c2ccc(OCC(=O)N3c4ccc(C)cc4C4CN(C)CCC43)cc2)cc1.Cl (centres unmarked),-25.5
13,Fc1ccccc1-c1csc(=Nc2cccnc2)n1CC1CCCO1 (centres unmarked),-16.8
14,CCOc1ccccc1N1CC(C(=O)Nc2cc(Cl)ccc2-n2cncn2)CC1=O (centres unmarked),-10.3
15,O=C(NCCS(=O)(=O)c1ccc(Br)cc1)c1ccc(Cl)cc1,-2.62
16,O=S(=O)(NCC(c1cccnc1)N1CCN(c2ccc(F)cc2)CC1)c1ccc(F)cc1 (centres unmarked),-69
17,COc1ccc(Cl)cc1S(=O)(=O)N1CCCC(C(=O)N2CCOCC2)C1 (centres unmarked),-69.4
18,COc1cc2cc(C(=O)N3CCOCC3)cc(-c3ccc(C)cc3)c2cc1OC,-8.61
19,CC1CCN(c2nc3ccccc3nc2C(C#N)C(=O)OC2CCCCC2)CC1 (centres unmarked),11.3
20,COc1ccc(-c2nnnn2C)cc1S(=O)(=O)NCc1ccccc1,-13.9
21,COc1ccccc1N1CCN(Cc2ccc(F)cc2)CC1,-14.7
22,Cc1ccc2[nH]c(=O)c(CN(Cc3ccccc3)Cc3nnnn3C3CCCC3)cc2c1,-6.83

row,SMILES,"hERG current change (%, negative = inhibition) at 10uM [%]"
1,CCSc1nc2ccccc2c(=O)n1CCc1ccc(OC)c(OC)c1,14.9
2,CN(CC(=O)Nc1ccc(C(N)=O)cc1)CC(=O)Nc1ccccc1Br,11
3,OC(CN1C2=NCCN2c2ccccc21)c1ccc(Br)cc1 (centres unmarked),-71
4,O=C(NC(=S)N1CCOCC1)c1ccc(F)cc1,24.4
5,CCOC(=O)c1c(C)[nH]c(C)c1C(=O)CSc1ncccn1,-2.23
6,CCOC(=O)C1CCCN(C(=O)c2ccc(Cl)c(S(=O)(=O)N3CCCCCC3)c2)C1 (centres unmarked),-70.7
7,C/C=C/c1ccc(OCCNCc2ccccc2)c(OC)c1.O=C(O)C(=O)O,-39.8
8,COc1ccccc1/C=C(\C#N)C(=O)c1cccn1C,5.95
9,CSc1cccc(CN2CCCC(CNC(=O)c3ccco3)C2)c1 (centres unmarked),-91.9
10,CCOC(=O)c1ccc(NC(=O)C2CCN(C(=O)c3ccc(OC)c(OC)c3)CC2)cc1,-58.7
11,O=[N+]([O-])c1cccc(/C=N/NC2CCS(=O)(=O)C2)c1 (centres unmarked),11.9
12,O=C(NCCN1CCOCC1)C1CCC(=O)N1Cc1ccc(F)cc1 (centres unmarked),1.05
13,Cc1nc2ccccc2n1C1CCN(C(=O)Nc2ccccc2)CC1,-60.5
14,COc1ccc(-n2c(SCC(=O)N3CCN(c4ccccc4)CC3)nc3c(c2=O)SCC3)cc1,-70
15,Cc1ccc(-n2ncc3c(=O)n(CC(=O)NC4CCCC4)cnc32)cc1C,5.66
16,N/C(=N\OC(=O)c1ccccc1[N+](=O)[O-])c1cccnc1,-2.9
17,CCOC(=O)Cc1csc(SCC(=O)c2c(N)n(CC(C)C)c(=O)n(C)c2=O)n1,-2.23
18,CC(=O)N(C)c1ccc(NC(=O)Nc2cccc3ccccc23)cc1,-2.88
19,O=C(Nc1cnn(Cc2ccccc2)c1)c1nc2ncccn2n1,6.14
20,CC(C)[C@@H](N)C(=O)N/N=C/c1ccc2nccnc2c1.Cl,17.1
21,COc1ccc(-n2c(SCC(=O)Nc3ccccc3)nc3c(c2=O)SCC3)cc1,-18.7
22,O=C(CCC1CCN(C(=O)c2cncs2)CC1)Nc1ccccc1,-4.83

row,SMILES,"hERG current change (%, negative = inhibition) at 10uM [%]"
1,Cc1ccc(C(=O)NCCCNC(=O)c2ccccn2)cc1,5.5
2,O=C(C1CCN(S(=O)(=O)c2cccc3cccnc23)CC1)N1CCn2c1nc1ccccc12,-9.66
3,C/C=C/c1ccc(OCC(O)CNCCc2ccc(OC)cc2)c(OC)c1.O=C(O)C(=O)O (centres unmarked),-73.4
4,CCC(c1nnnn1Cc1cccs1)N1CCN(C2CCCC2)CC1.Cl (centres unmarked),-22.3
5,O=C(NCc1ccccc1)c1cccc(S(=O)(=O)N2CCCCC2)c1,-52.5
6,CC(C)(C)c1ccc(C(=O)N2CCN(S(=O)(=O)c3ccc(Br)s3)CC2)cc1,1.21
7,O=C(O)C(Cc1c[nH]c2ccccc12)NS(=O)(=O)c1ccc(Br)cc1 (centres unmarked),8.36
8,O=C(c1ccco1)N1CCN(C(=O)C2CC(c3ccc(F)cc3)=NO2)CC1 (centres unmarked),-72.5
9,Cc1ccc(OCCNC(=O)Cc2ccc(S(=O)(=O)N3CCOCC3)s2)cc1,-24
10,O=c1cc(C(F)(F)F)c2sc(N3CCCCC3)nc2[nH]1,20.1
11,Cc1ccc(C(=O)C[n+]2ccc3ccccc3c2)cc1.[Br-],-33.6
12,O=C(NCCc1cccs1)c1ccc(CS(=O)Cc2ccc(Cl)cc2)o1 (centres unmarked),-20.4
13,CC(=O)Nc1ccc(N=Nc2ccccc2)cc1,8.44
14,Cc1ccc2nc3c(cc(C(=O)NCCc4ccccc4)c(=N)n3CCN3CCOCC3)c(=O)n2c1,-76.7
15,O=C(c1ccc(CS(=O)Cc2ccc(Cl)cc2)o1)N1CCN(c2ccccn2)CC1 (centres unmarked),-61.2
16,O=C(CSc1nnc(-c2cccnc2)n1-c1ccccc1)Nc1ccccn1,-41
17,O=C(Nc1cc(S(=O)(=O)N2CCOCC2)ccc1N1CCCC1)C1CC1,-0.0868
18,O=C(CN1C(=O)c2ccccc2C1=O)N1CCN(c2nnc(-c3ccccc3)c3ccccc23)CC1,5.5
19,O=S(=O)(c1ccccc1C(F)(F)F)N1CCN(S(=O)(=O)c2ccccc2C(F)(F)F)CC1,-2.32
20,Br.C=CCN1C(c2ccc(OCC)cc2)=CS/C1=C(\C#N)c1nnc2n1CCCCC2,-37.9
21,CC(=O)N1CCc2cc(S(=O)(=O)CCC(=O)NCc3ccco3)ccc21,12.5
22,CCCOc1ccc(C(O)C(CN2CCOCC2)c2ccccc2)cc1.Cl (centres unmarked),1.07

row,SMILES,"hERG current change (%, negative = inhibition) at 10uM [%]"
1,Cc1ccc(C(CNC(=O)Nc2ccc(Cl)cc2)N2CCN(C)CC2)cc1 (centres unmarked),-76.8
2,CCOc1ccc(OCCC(=O)OCC(=O)Nc2ccc3c(c2)OCCO3)cc1,-5.02
3,CCCc1cc(=O)oc2c(C)c(OCC(=O)NC3CCN(Cc4ccccc4)CC3)ccc12,-51.4
4,CCOC(=O)C1(Cc2ccccc2C)CCCN(S(=O)(=O)CC)C1 (centres unmarked),13.9
5,COc1ccc(CNC2CCSc3ccccc32)cc1OC.O=C(O)C(=O)O (centres unmarked),9.97
6,CC(C)Cc1nc2oc3c(NCC(C)O)ncnc3c2c2c1CCCC2 (centres unmarked),-7.54
7,CC(=O)c1ccccc1C(=O)N(C)C1CCCN(Cc2ccccc2F)C1 (centres unmarked),15.2
8,COc1ccccc1-n1cnnc1SC(C)C(=O)Nc1cccc([N+](=O)[O-])c1 (centres unmarked),-8.19
9,C/C=C/c1ccc(OCC(=O)N2CCc3cc(OC)c(OC)cc3C2)c(OC)c1,-12.4
10,CC(C)c1nc(CN(C)C(=O)N[C@H](C(=O)N[C@@H](Cc2ccccc2)C[C@H](O)[C@H](Cc2ccccc2)NC(=O)OCc2cncs2)C(C)C)cs1,-24.5
11,O=C(N/C(=C/c1ccc(Br)cc1)C(=O)N1CCOCC1)c1cccs1,-5.65
12,CCOc1ccc(C2C(C(=O)NC)=C(C)Nc3nc4ccccc4n32)cc1OC (centres unmarked),11.9
13,COc1ccc(NC(=S)NCCN2CCC(C)CC2)cc1Cl,-30.5
14,Cn1c(SCc2nc(-c3ccccc3)no2)nnc1-c1ccco1,-18.4
15,COc1ccc(CNC(=O)C2CCN(S(=O)(=O)c3cccnc3)CC2)cc1,12.9
16,O=C(C1CCCN1C(=O)c1cccs1)N1CCN(Cc2ccc3c(c2)OCO3)CC1 (centres unmarked),-6.29
17,CCOCCCN(C)C1CCN(C(=O)c2oc3ccccc3c2NC(=O)Cc2ccc(F)cc2)CC1,-77.8
18,O=C(CN1CCCCC1)Nc1cc(Cl)ccc1Cl,-0.685
19,O=C(NCC(c1ccco1)N1CCc2ccccc2C1)c1cccc(Br)c1 (centres unmarked),-5.34
20,COc1ccc(-c2nn(-c3ccccc3)cc2C2CC(c3cccs3)=NN2C(=O)CCCC(=O)O)cc1 (centres unmarked),17.9
